In PubChem BioAssay AID485273 (Sanford-Burnham Center for Chemical Genomics, 2010) one finds inhibition data, which are given here for 61 compounds.

About 1,500 (0.45%) of roughly 330,000 compounds were called active. Many of the other results were omitted from the sample, so actives are more common in it than they were. A number with no mark means an inactive call. Cut-off read from the data, not from the text of the source: active = inhibition above about 45% (passing the limit was not always enough); inconclusive = no clear call, values can overlap the other calls.

The target of the assay is Ubiquitin-conjugating enzyme E2 N (Homo sapiens) (UniProt P61088). The assay is described as follows: UBC13 polyubiquitin chain formation inhibitors, primary screen, biochemical, TR-FRET, uHTS (AID 485273). As to conditions: at 20 µM, stronger effect = higher value. On the technique in general: Time-resolved FRET reads energy transfer from a long-lived donor to a nearby acceptor.
Sequence of Ubiquitin-conjugating enzyme E2 N (Homo sapiens) (P61088 whole entry, looked up): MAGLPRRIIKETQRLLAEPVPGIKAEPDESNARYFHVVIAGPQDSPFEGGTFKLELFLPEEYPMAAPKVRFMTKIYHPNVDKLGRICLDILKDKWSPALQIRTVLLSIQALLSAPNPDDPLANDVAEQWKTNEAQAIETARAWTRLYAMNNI
As a reminder, the inhibition is the change of the read-out against control, counted positive when it falls. For the compound `O=C(Nn1cnnc1)c1cc(Cl)ccc1Cl`, the inhibition is -7.5%.
In the case of `O=C(NC(=O)c1cc(OCC(F)(F)F)ccc1OCC(F)(F)F)Nc1ccccc1`, the inhibition is 2.9%.
For `CCN(CC(=O)NCc1cccs1)C(=O)c1ccccc1F` the value was -3.4%; for `CN1CCN(C(=O)CCc2nc(-c3ccc(Cl)cc3)no2)CC1`, -0.3%.
For `CCN(CC)CCC(c1cc(OC)c(OC)c(OC)c1)c1c(OC)cc(OC)c2c(-c3ccccc3)cc(=O)oc12` (stereo unspecified) the value was 50.2% (active); for `CCN1C(=S)N[C@@H](CCc2ccccc2)[C@H](C(=O)OC)[C@H]1C`, 4.5%; for `O=C(Nc1cccc([N+](=O)[O-])c1)Nn1cnnc1`, -5.5%.
For `COc1ccccc1C(=O)N1C(CC(=O)Nc2ccccc2C)C(=O)NC2CCCCC21` (stereo unspecified) the value was -2.3%; for `CCOc1ccc(N(C(=O)c2snc(C(N)=O)c2N)C(C(=O)NCC2CCCO2)c2c[nH]c3ccccc23)cc1` (stereo unspecified), 89.4% (active).
Take `O=[N+]([O-])c1cccc(S(=O)(=O)NCc2ccccn2)c1`: the inhibition is -12.9%.
Turning to `O=C(Nc1ccc(F)cc1)C(=O)c1cn(CC(=O)N2CCOCC2)c2ccccc12`, the inhibition was -4.6%.
The figure for `COC(=O)c1ccc(CNC(=O)c2ccc3oc(C(C)C)nc3c2)cc1` is -8.3%; for `CC(OC(=O)CN1C(=O)C2CCCCC2C1=O)C(=O)Nc1ncc(Cl)cc1Cl` (stereo unspecified) it is -6.5%.
With `C=CCn1c(SCc2ccc(Cl)c(Cl)c2)nnc1C(CO)NC(=O)c1ccc(OC)cc1` (stereo unspecified), the inhibition is 15.9%.
For `CCOC(=O)c1ccc(COC(=O)CCc2nc(-c3ccccc3)c(-c3ccccc3)o2)cc1` the value was -0.9%; for `COc1ccc2sc(N(CCCN(C)C)C(=O)c3ccc(S(=O)(=O)N(C)C4CCCCC4)cc3)nc2c1`, 15.5%; for `CCn1ccnc1CN1CCCC(C(=O)c2ccc3c4c(cccc24)CC3)C1` (stereo unspecified), 19.1%.
The figure for `COc1ccc(-n2nnnc2-c2nc3ccccc3s2)cc1` is 53.4% (active).
The figure for `CCN1CCCC1CNC(=O)c1cc2c(=O)n(C)c3ccccc3c2n1C` (stereo unspecified) is 30.3%; for `O=C(NCc1ccco1)c1ccc(NS(=O)(=O)c2cccc([N+](=O)[O-])c2)cc1` it is -4.6%; for `O=C(CCc1c[nH]c2ccccc12)NCCOc1ccccc1` it is -4.4%.
For the compound `COc1ccc(C(=O)C2CCCN(S(=O)(=O)c3cccc(C)c3)C2)c(C)c1` (stereo unspecified), the inhibition is -4.5%.
The figure for `O=S(=O)(NC1CCCC1)c1ccc(-n2cnnn2)cc1` is 0.2%; for `O=c1c2c(nc3n1CCCCC3)sc1c(O)cccc12` it is 80% (active).
For `CN(C)CCNC(=O)/C(=C/c1cccc([N+](=O)[O-])c1)NC(=O)c1ccccc1` the value was 11.7%; for `Cc1ccccc1CN1C(=O)c2ccccc2Sc2ccc(C(=O)NCCCN3CCOCC3)cc21`, 15.4%.
The figure for `c1ccc2c(CCN3CCNC[C@H]3Cc3cccc4ccccc34)cccc2c1` is 46.1% (active).
For the compound `COCCNC(=O)C(c1ccc(C)o1)N(Cc1cccs1)C(=O)c1snc(C(N)=O)c1N` (stereo unspecified), the inhibition is 4.7%.
For `CN(C)CCCN(C(=O)c1ccc(S(=O)(=O)N2CCCCCC2)cc1)c1nc2cc3c(cc2s1)OCCO3` the value was 85.8% (active); for `Cn1c(SCC(=O)c2ccccc2)ncc(C(=O)Nc2ccc(F)cc2)c1=O`, 36.4%; for `CCn1c(SCC(=O)Nc2cc(C)c(Cl)cc2OC)nnc1-c1ccco1`, 4.1%.
For `Nc1nc(SCC(=O)NN(c2ccccc2)c2ccccc2)n[nH]1` the value was -4.6%; for `CN(C(=O)CSc1nnc(-c2ccc(C(C)(C)C)cc2)n1C)C1CCS(=O)(=O)C1` (stereo unspecified), -4.3%.
For `CCc1c(C)nc(SCC(=O)NC2CCCC2)[nH]c1=O` the value was -1.8%.
Turning to `O=C1OC(OC(=O)c2ccccc2Br)C(N2CCOCC2)=C1Cl` (stereo unspecified), the inhibition is 15.6%.
For `CCCCCn1c(=O)c(C(=O)OCC)c(Cl)c2ccccc21` the value was 5.7%; for `CCN1C(=NCc2ccc(OC)cc2)N[C@@H](CCc2ccccc2)[C@H](C(=O)NCc2ccc(OC)cc2)[C@H]1C`, 48.7% (active); for `Cc1c(C(=O)N2CCCC2)c(S(=O)(=O)NCC(C)c2ccccc2)c(C)n1C` (stereo unspecified), -2.8%.
The figure for `COC(=O)/C(=C1\Oc2ccc(C(C)(C)C)cc2S1)C(F)(F)F` is -10.5%; for `CCOC(=O)c1[nH]cnc1C(=O)Nc1ccccc1C` it is -4.7%; for `CCCCNC(=O)c1ccc(-n2c(=S)[nH]c3ccccc3c2=O)cc1` it is 43.8%.
The figure for `CC(CC(=O)N1CCN(c2ccccc2)CC1)c1ccccc1` (stereo unspecified) is 9.2%.
Turning to `COc1cccc(/C=C2\Sc3ccc(C(=O)NCC4CCCO4)cc3N(C)C2=O)c1` (stereo unspecified), the inhibition is -7.4%.
`CCCc1cc(=S)n2c([nH]c3ccccc32)c1C#N`: the inhibition is -11.8%.
The figure for `O=C(Nc1ccc(S(=O)(=O)Nc2nccs2)cc1)c1cc(-c2ccncc2)nc2ccccc12` is -11.2%.
`CCn1ncc(CNC(=O)C2(C)CC2(Br)Br)c1C` (stereo unspecified): the inhibition was -4.3%.
The figure for `CC(=O)Nc1cccc(NC(=O)c2ccc3c(c2)CCN3S(C)(=O)=O)c1` is -2.7%; for `COc1ccc(N2CCN(CCNC(=O)Nc3cc(Cl)ccc3Cl)CC2)cc1` it is 5.5%.
For `Cc1ccc(Oc2cc(NC(=O)CCCn3nc(C)c([N+](=O)[O-])c3C)cc([N+](=O)[O-])c2)cc1` the value was -3.8%; for `Cc1ccc(C(C(=O)NCC2CCCO2)N(C(=O)c2snc(C(N)=O)c2N)c2ccc(C(C)C)cc2)o1` (stereo unspecified), 45.7% (active).
For `C#CCOCCOCCOCCNc1nc(N2CCN(C(=O)[C@H](CCCCN)n3cc([C@@H](N)C(C)CC)nn3)CC2)nc(N2CCN(C(=O)[C@H](Cc3ccc(O)cc3)n3cc([C@@H](N)C(C)CC)nn3)CC2)n1` (stereo partly specified) the value was 95.9% (active); for `CCCCOCCCNC(=O)c1ccccc1OCC`, 1.4%; for `O=C(CCNS(=O)(=O)c1ccc(Br)cc1)NCC1CCCO1` (stereo unspecified), 1.5%.
`CN(C)CC(O)COc1ccc(C(C)(C)c2ccc(OCC(O)CN(C)C)cc2)cc1` (stereo unspecified): the inhibition is 59.2% (active).
Regarding `Cc1ccc2c(c1)N(CC(=O)N1CCC(O)CC1)C(=O)CO2`, the inhibition is -0.3%.
The figure for `C#CCOCCOCCOCCNc1nc(N2CCN(C(=O)C([C@@H](C)O)n3cc([C@@H](N)CCCCN)nn3)CC2)nc(N2CCN(C(=O)[C@H](CCCCN)n3cc(CN)nn3)CC2)n1` (stereo partly specified) is 107% (active); for `CCCCCN(C(=O)CCC(=O)OCC(=O)NCc1ccc(OC)cc1)c1c(N)n(CCCC)c(=O)[nH]c1=O` it is 2.5%; for `COC(=O)CNC(=O)c1cc(-c2ccncc2)nc2ccccc12` it is -0.6%.
For `CC(C)CC1(C(=O)NCc2ccccn2)C=CCN1C(=O)c1ccccc1` (stereo unspecified) the value was 13%.
The figure for `COc1cc(C(C(=O)NC2CCCC2)N(Cc2ccccc2)C(=O)c2snc(C(N)=O)c2N)ccc1O` (stereo unspecified) is 13.8%.
`Cc1cccc(-n2cnc(C(=O)NNC(=S)Nc3ccccc3)c2)n1`: the inhibition was 84.4% (active).
